Structures are written as SMILES. Records with an inconclusive call do not appear. A call without a number means that no potency is given here. Calls of active or inactive are those of the source. Calls come from the whole dose curve; as a rule, active = well fitted activation curve with a large enough effect; inconclusive = small, poorly fitted or top-dose-only effect; inactive = flat fitted curve, though single readings scatter.

The nature of the experiment: qHTS for Inhibitors of Cell Surface uPA Generation: Confirmatory Assay for Cherry-picked Compounds. The note with it: cell surface uPA activity generation, qHTS confirmation; series mostly up to 115 µM. An outline of the steps:
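RAW 264.7 cells at 4000/well, incubated overnight, then treated with compounds. After 24 h at 37 C, viability was read by ATPlite luminescence. An increase in signal indicates blocked uPA-dependent LF entry.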
For orientation: qHTS replaces the single test concentration by a dilution series.
On to `CCc1ccc(NC(=O)Cn2cnc([N+](=O)[O-])c2)cc1`, for which the Potency result was “inactive”.
As for `COCCN(C(=O)c1ccccc1OC)c1nnc(C)s1`, the Potency result is “inactive”.
Next, `O=C(COC(=O)c1ccc2ncsc2c1)NCc1cccc(Cl)c1`: “inactive”.
For `COc1ccc(CN2CCNC(=O)C2CC(=O)NCC2CCOCC2)cc1C` (centres undefined), the Potency entry is “inactive”.
The value for `COc1cc2oc(=O)ccc2cc1[C@H](O)[C@@H](O)C(C)(C)O` was “inactive”.
As to `Cc1ccc(N=C2SCCCN2C(=O)c2cccc(N3C(=O)CCC3=O)c2)cc1Cl`, the Potency entry was “inactive”.
As for `Cc1cccc(CCNC(=O)Cc2ccc(NC3=NC4CS(=O)(=O)CC4S3)cc2)c1` (centres undefined), the Potency result was “inactive”.
Next, `COc1ccc(-n2ncc3c(=O)n(CC(=O)NC(C)C)cnc32)cc1`: “inactive”.
Next, `COc1cc(/C=N/NC(=O)Cc2csc(C)n2)ccc1OCC(C)C`: “inactive”; `N#C/C(N=Nc1ccccc1O)=N\Nc1ccccc1O`: “inactive”; `CC(NC(=O)NC1CCCCC1)C(c1cccs1)N1CCN(C)CC1` (centres undefined): “inactive”.
As for `CC(=O)Nc1ccc(OS(=O)(=O)c2c(C)cc(C)cc2C)cc1`, the Potency result is “inactive”.
Next, `CN(C(=O)CCn1c(=S)oc2ccccc21)c1ccc(F)cc1`: “inactive”; `COc1cccc(NC(=O)CN(C)C(=O)c2csc3c2CCCC3)c1`: “inactive”; `CCC(C)C(NC(=O)c1ccccc1)C(=O)Nc1ccc(S(=O)(=O)Nc2cc(C)nc(C)n2)cc1` (centres undefined): “inactive”.
Next, `C#CCN1C=C(C(=O)OCC)C(C)NS1(=O)=O` (centres undefined): “inactive”; `Cc1cc(N)n(Cc2ccc(Cl)cc2)n1`: “inactive”; `CCCCn1c(-c2cccnc2)nc2cc3[nH]c(=O)c(C(C)C)nc3cc21`: “inactive”.
Next, `CCOC(=O)c1ccccc1N=Cc1c(O)c2ccccc2oc1=O`: “inactive”.

(Values after PubChem BioAssay AID720519 (National Center for Advancing Translational Sciences (NCATS), 2013).)
